Screens from PubChem.
Shown are actives, neighbours in structure and some others; about 1.8% of the full set was active somewhere.
eIF4E-4G inh: inhibitors of eIF4E and eIF4G interaction in translation initiation. P63073+Q04637. TR-FRET eIF4E-eIF4GI(517-606) binding, 2 h. inhibition, % at 21.7 µM. hit rate 0.37% among 220,000. AID 782;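 active means inhibition above about 30%, limit read from the data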;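 further: 0% = full FRET control wells and 100% = background wells lacking eIF4GI fragment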
EP2 modulator: modulates human prostaglandin E2 receptor EP2 signaling; induction, % at 25 µM; hit rate 0.83% among 260,000; EP2-expressing cells, cAMP HTRF FRET, PGE2 co-stimulation; P43116; AID 940;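 active means compounds whose cAMP rise, as percent of the full-agonist control response, exceeds 60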;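 further: rat C6 glioma line stably carrying human EP2 under a CMV promoter; the protocol text gives 20 µM as final concentration; 100% = response of wells given 1 µM PGE2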
EP2 antag: EP2 receptor (human) inhibition; P43116; C6 glioma cells expressing human EP2, cAMP TR-FRET; cells stimulated with saturating PGE2; inhibition, % at 25 µM; hit rate 0.52% among 260,000;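 active means percent inhibition above 40 after rounding to a whole number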;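 further: rat C6 glioma host cells with rolipram phosphodiesterase inhibitor present; the protocol text gives 20 µM as final concentration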
PERK inhibitor: human PERK inhibition, primary cell-based screen. Q9NZJ5. CHO PERK-DD fusion, SEAP luminescence translation reporter. inhibition, % at 5.6 µM. hit rate 0.17% among 220,000;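 active means inhibition above the mean inhibition of all tested compounds plus 3 SD, set separately per screening campaign, cut at about 2.9% in these data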;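 further: PERK kinase domain activated by AP20187 dimerizer at 100 nM; 0% = DMSO with dimerizer and 100% = rapamycin at 8.4 µM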
EP2 cAMP induct: human EP2 receptor cAMP induction, negative in counter-screens | hit rate 47% among 1,300 | shares compounds with EP2 modulator | C6 glioma EP2 cells, cAMP HTRF induction; plus low (about EC15) PGE2 agonist | calls only at 20 µM (by protocol);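 active means cAMP induction above 50% in the main assay while under 30% in all four parallel counter assays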;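 further: rat C6 glioma cells stably expressing human EP2 receptor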
* hit, by the source's call.

Screening COc1ccc(O)c(-c2cc(C(F)(F)C(F)F)nc(-c3ccccc3)n2)c1 returned eIF4E-4G inh 0, EP2 modulator 1, EP2 antag 4 and PERK inhibitor 1.
O=C(CN1CCC(n2cnc3cccnc32)CC1)Nc1ccccc1F was read as EP2 modulator 3.
Screening CCOc1cccc(OCC)c1NC(=O)CSc1nc2ccccc2c(=O)n1C returned EP2 modulator 3 and EP2 antag 4.
`C=CCC1(C)C(=O)N(c2ccccc2)c2ccccc21` (centres undefined) gave eIF4E-4G inh 20, EP2 modulator 69*, EP2 antag 4, PERK inhibitor 1 and EP2 cAMP induct inactive.
Screening Cc1cccnc1N(C(=O)Nc1cccc(Cl)c1)C1=NCC(C)(C)S1 returned eIF4E-4G inh 2, EP2 modulator 70*, EP2 antag 3, PERK inhibitor 0 and EP2 cAMP induct active.
`CCC1(C)Cc2ccccc2-c2nc3n(c(=O)c21)CCS3` (centres undefined) gave eIF4E-4G inh 0, EP2 modulator 79*, EP2 antag 12, PERK inhibitor -2 and EP2 cAMP induct active.
`O=S(=O)(c1cccc(Cl)c1)N1CCC(c2nc3ccccc3o2)CC1` gave EP2 modulator -42 and EP2 antag 11.
Cc1cc(SC(C)C(=O)O)nc2ccccc12 (centres undefined) was read as eIF4E-4G inh 0, EP2 modulator 68*, EP2 antag 12, PERK inhibitor 1 and EP2 cAMP induct inactive.
Cc1c(C(=O)N2CCC[C@H]2[C@H](O)c2nc3ccccc3s2)oc2ccccc12 was read as EP2 modulator -6.
Screening COC(=O)c1sccc1NC(=O)c1cccc(OC)c1 returned eIF4E-4G inh 0, EP2 modulator 67*, EP2 antag 14, PERK inhibitor -1 and EP2 cAMP induct inactive.
`Cc1nn(C)cc1S(=O)(=O)NCC(c1ccccc1Cl)N(C)C` (centres undefined) gave EP2 modulator -41 and EP2 antag 5.
For COc1ccccc1-c1nnc2sc(-c3cc4ccccc4o3)nn12 the results were eIF4E-4G inh 0, EP2 modulator 77*, PERK inhibitor 0 and EP2 cAMP induct active.
Screening CCOc1ccccc1NC(=O)c1c(Br)cnn1C returned eIF4E-4G inh -24, EP2 modulator 69*, EP2 antag 3, PERK inhibitor 1 and EP2 cAMP induct inactive.
For COc1ccc2cc(C#N)c(SCC(=O)Nc3ccc(C)cc3Br)nc2c1 the results were EP2 modulator 28 and EP2 antag 19.
Screening COc1ccc(Nc2nc(-c3cc4cccc(OC)c4oc3=O)cs2)cc1 returned eIF4E-4G inh -6, EP2 modulator 71*, EP2 antag 6, PERK inhibitor 0 and EP2 cAMP induct active.
For O=P(c1ccccc1)(c1ccccc1)c1nc(-c2ccccc2)oc1NCc1ccccc1 the results were eIF4E-4G inh 1, EP2 modulator 94*, EP2 antag 9, PERK inhibitor 2 and EP2 cAMP induct active.
`Cc1ccc(-c2cc(N)n(-c3ccc(C)cc3)n2)cc1` gave eIF4E-4G inh 2, EP2 modulator 41, EP2 antag 8 and PERK inhibitor 0.
Screening Cc1ccccc1-n1c(C)cc(/C=C2/C(=N)N3C(c4ccccc4)=CSC3=NC2=O)c1C returned eIF4E-4G inh 2, EP2 modulator 6, EP2 antag 8 and PERK inhibitor 0.
`COc1ccc(N2CCN(c3nc4c(c(=O)n(C)c(=O)n4C)n3Cc3ccccc3)CC2)cc1` gave eIF4E-4G inh 9, EP2 modulator 69*, EP2 antag -1, PERK inhibitor -1 and EP2 cAMP induct inactive.
For c1ccc(Cc2nc3ccccc3n2Cc2ccccc2)cc1 the results were eIF4E-4G inh 1, EP2 modulator 75*, EP2 antag 3, PERK inhibitor -1 and EP2 cAMP induct active.
Screening O=c1cc(N2CCCCC2)c(-c2ccccc2)nn1Cc1ccc(F)cc1 returned eIF4E-4G inh 6, EP2 modulator 88*, EP2 antag 7, PERK inhibitor 0 and EP2 cAMP induct active.
Screening CC(C)Cc1nc(N2CCCCC2)c(C#N)c2c1CCC2 returned eIF4E-4G inh 4, EP2 modulator 89*, EP2 antag 17, PERK inhibitor 1 and EP2 cAMP induct inactive.
COCCOC(=O)c1c(C)oc2ccc(OCc3ccccc3)cc12 was read as eIF4E-4G inh 6, EP2 modulator 65*, EP2 antag 8, PERK inhibitor 0 and EP2 cAMP induct inactive.
Screening N#CC1=C(S)N(c2ccccc2)C2(CCCCC2)NC1=O returned eIF4E-4G inh -3, EP2 modulator 71*, EP2 antag 13, PERK inhibitor 1 and EP2 cAMP induct inactive.
`O=C(O)CSc1nc2ccccc2s1` gave eIF4E-4G inh 5, EP2 modulator -8, EP2 antag 7 and PERK inhibitor 2.
Screening COc1cc2cc(C)c(SCC(=O)c3ccc4c(c3)OCCO4)nc2cc1OC returned EP2 modulator -61 and EP2 antag 16.
CC(C)CCn1c(O)c(N=NC(=O)c2ccco2)c2ccccc21 was read as eIF4E-4G inh -5, EP2 modulator 73*, EP2 antag 1, PERK inhibitor -1 and EP2 cAMP induct inactive.
For Cc1cc(C)nc(SCc2nnc(SCC#N)n2-c2cccc(Cl)c2)n1 the results were eIF4E-4G inh 0, EP2 modulator 51, EP2 antag -4, PERK inhibitor -1 and EP2 cAMP induct inactive.
CCN(CC)CCN(Cc1cc2cc(C)ccc2[nH]c1=O)C(=S)Nc1cccc(C)c1 was read as EP2 modulator -48 and EP2 antag 12.
COCCn1c(SC(C(=O)Nc2cc(C)ccc2OC)c2ccccc2)nnc1-c1ccc(Cl)cc1 (centres undefined) was read as eIF4E-4G inh 25, EP2 modulator 55, EP2 antag 8, PERK inhibitor 0 and EP2 cAMP induct inactive.
Screening Cn1nc(-c2ccccc2)c(-c2nc(-c3cccc(C(F)(F)F)c3)no2)c1Cl returned eIF4E-4G inh 0, EP2 modulator 51, EP2 antag 10, PERK inhibitor 1 and EP2 cAMP induct inactive.
CC(=O)c1cc(C#N)c(SCc2ccccc2)nc1C was read as eIF4E-4G inh 1, EP2 modulator 72*, EP2 antag 2, PERK inhibitor 1 and EP2 cAMP induct active.
`Cc1cccc2cc(C(c3nnnn3Cc3ccccc3)N3CCCCC3)c(=O)[nH]c12` (centres undefined) gave EP2 modulator 68* and EP2 antag 13.
For COC(=O)c1cc2ccsc2n1Cc1ccccc1F the results were eIF4E-4G inh -1, EP2 modulator 71*, EP2 antag 11, PERK inhibitor 0 and EP2 cAMP induct active.
For Cc1cccc(OCCCC(=O)Nc2ccc(S(N)(=O)=O)cc2)c1 the results were eIF4E-4G inh -2, EP2 modulator -44, EP2 antag 2 and PERK inhibitor 0.
For Cc1ccc(C(Sc2ccccc2)C(Cn2cncn2)C(=O)c2ccccc2)cc1 (centres undefined) the results were eIF4E-4G inh -22, EP2 modulator 73*, EP2 antag 8, PERK inhibitor -1 and EP2 cAMP induct active.
Screening CC(NC(c1ccccc1)c1ccccc1)C(=O)N1CCCc2ccccc21 (centres undefined) returned eIF4E-4G inh 14, EP2 modulator 66*, EP2 antag 8, PERK inhibitor 0 and EP2 cAMP induct inactive.
